# Compound activity deposited in PubChem by National Center for Advancing Translational Sciences (NCATS).
# Sampled rows, rich in hits. Any-hit rate of the full collection: about 8.3%.
# Chronic BCR inh: inhibitors of chronic active B-cell receptor signaling; ABC-DLBCL IkBa-CBG/CBR reporter, luminescence ratio, 4 h; AID 493014; hit rate 0.05% among 340,000; Potency, µM (doses to about 46.1 µM), for the others: at the highest dose activity change, negative = inhibition, hits mostly inhibitors; active means well fitted inhibition curve with a large enough effect in the signal ratio, with a control signal flat, not every such curve was filed as active; inconclusive means small, poorly fitted or top-dose-only effect, or effect the other way, or a change in a side signal; the % refers to the signal ratio;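 further: potency means the concentration at half of the fitted maximal effect; plate controls were basal doxycycline-induced cells for no effect and cells given 10 µM MG132 for full effect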
#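 Doxycycline induced both beetle luciferases in TMD8 lymphoma cells; IKK-driven degradation limits the IkappaBalpha-fused green signal, while red luminescence normalises for cell number and nonspecific effects. Compounds tested up to 46 uM, 4 hrs.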
# RORgamma inh: ROR gamma (mouse) transcription inhibition. P51450. Drosophila S2 Gal4-RORgamma UAS-luciferase reporter, 20 h. Potency, µM (doses to about 53.6 µM), for inactives: at the highest dose activity change, negative = inhibition, usual class: inhibitors. hit rate 5.4% among 310,000. AID 2551; further: potency means the concentration at half of the fitted maximal effect; on the % scale 0 is the no-effect control and ±100 the full control effect; nearly all actives have a fitted effect of over 60% in size
# Target sequence (P51450 whole entry, looked up, the tested form may be a part): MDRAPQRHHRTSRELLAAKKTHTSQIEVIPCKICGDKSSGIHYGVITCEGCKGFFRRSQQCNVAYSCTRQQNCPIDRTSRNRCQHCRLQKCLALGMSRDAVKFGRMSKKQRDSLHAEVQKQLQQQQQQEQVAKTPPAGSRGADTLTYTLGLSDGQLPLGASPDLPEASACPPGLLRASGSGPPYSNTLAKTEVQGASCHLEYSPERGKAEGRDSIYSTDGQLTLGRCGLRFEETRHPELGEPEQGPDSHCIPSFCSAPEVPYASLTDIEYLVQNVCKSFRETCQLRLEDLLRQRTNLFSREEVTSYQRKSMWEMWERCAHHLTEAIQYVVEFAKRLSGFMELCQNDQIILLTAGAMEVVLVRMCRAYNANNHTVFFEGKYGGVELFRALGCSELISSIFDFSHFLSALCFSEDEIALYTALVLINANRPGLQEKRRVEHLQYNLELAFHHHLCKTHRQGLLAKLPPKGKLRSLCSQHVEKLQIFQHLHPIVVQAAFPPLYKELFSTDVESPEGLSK
#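 Compounds are pin-transferred onto Drosophila Schneider cells expressing a copper-inducible Gal4–ROR gamma transactivation domain fusion. After 1 hr, copper sulfate is added to 700 uM final; luciferase is read 20 hr later.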
# SW480 rerep: inducers of DNA re-replication in SW480 colon cancer cells; SW480 DNA re-replication, Hoechst DNA content imaging, 48 h; hit rate 1.8% among 340,000; Potency, µM (titrated, usually from 46.1 µM), inactives show top-dose re-replication activation, usual class: activators; further: potency means the concentration at half of the fitted maximal effect; % of control where 0% means no effect; nearly all actives have a fitted effect of over 55% in size
#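 Quantitative HTS format with DMSO vehicle controls; 48 hr drug incubation at 37 C, then 40 min Hoechst staining and scanning imager measurement at 405 nm excitation.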
# MCF10A rereplic: induces DNA re-replication in MCF 10a normal breast cells | MCF 10A DNA re-replication, Hoechst nuclear intensity, 48 h | Potency, µM (doses to about 46.1 µM), for the others: top-dose activity, positive = re-replication, usual class: activators | hit rate 2.9% among 350,000 | AID 624296; further: potency means the concentration at half of the fitted maximal effect; % of control where 0% means no effect; nearly all actives have a fitted effect of over 50% in size
# VP16 counter: counter-screen for ROR gamma inhibitors: Gal4-VP16 reporter; Drosophila S2 Gal4-VP16 UAS-luciferase, luminescence, 20 h; Potency, µM (doses to about 53.6 µM), for inactives: at the top dose activity, negative = inhibition, hits mostly inhibitors; hit rate 3.5% among 310,000; AID 2546;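 further: Gal4-VP16 expression switched on by copper sulfate through the metallothionein promoter; potency means the concentration at half of the fitted maximal effect; on the % scale 0 is the no-effect control and ±100 the full control effect; nearly all actives have a fitted effect of over 50% in size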
# Giardia kill: kills Giardia lamblia | Giardia lamblia trophozoite viability | activity change, % at 7.66 µM, hits read low | hit rate 0.15% among 340,000 | AID 540267; in the data active means activity change below about -80%; inconclusive means between about -30% and that limit;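 further: parasites exposed to compound for two days anaerobically before the ATP read; on the % scale 0 is the no-effect control and ±100 the full control effect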
#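 Each well holds 100 Giardia trophozoites and compound. After two days (48 hrs) at 37 deg C in anaerobic conditions, ATP is quantified by luminescence.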
# Active calls of the source: *; ? = inconclusive; nt = no result given. Unless noted, the call rests on the fitted dose curve; in most records, active means well fitted curve in the direction sought with a large enough effect; inconclusive means small, poorly fitted or top-dose-only effect, or another doubt; inactive means no such curve, though single readings can be large; an effect the other way counts as inactive or inconclusive.
SMILES,Chronic BCR inh,RORgamma inh,SW480 rerep,MCF10A rereplic,VP16 counter,Giardia kill
C=C(C)COc1ccc(-c2ncncc2-c2ccc(Br)cc2)c(O)c1,?,-34%,1%,?,-24%,12
CCOC(=O)CC(CC(C)=O)C(=O)OCC (centres undefined),nt,16%,nt,nt,1%,nt
O=C(NCC1CCCO1)c1nn2c(C(F)(F)F)cc(-c3ccco3)nc2c1Cl (centres undefined),nt,nt,19%,16%,nt,10
O=C(c1ccc(S(=O)(=O)Nc2ccc(F)cc2)cc1)N1CCN(C(=O)c2ccco2)CC1,11%,-28%,-6%,?,20µM*,0
COc1ccc(C(C)=O)cc1CN1CCCCC1,-6%,-4%,0%,15µM*,?,8
CCn1c(Cc2cccc3ccccc23)nnc1SCC(=O)Nc1nccs1,?,14µM*,-7%,-2%,?,3
O=S(=O)(NCCc1cn(S(=O)(=O)c2ccccc2)c2ccccc12)c1ccccc1,nt,nt,nt,nt,nt,7
Fc1ccc(NC(=S)Nc2ccc(F)c(Cl)c2)cc1Cl,?,1.8µM*,-4%,?,-23%,6
COc1ccccc1NC(=O)COc1ccc(/C=N/NC(=O)CSCc2cc(C)cc(C)c2)cc1,-2%,-18%,-3%,18µM*,3%,5
Cc1cccc(C(=O)OC2CCOC2=O)c1O (centres undefined),30%,-2%,1%,12%,-3%,7
Cc1ccc(C(=O)N/N=C/C2=Cc3ccccc3OC2C)cc1 (centres undefined),17%,3.2µM*,0%,?,?,4
Cc1ccc(Nc2c(-c3ccc(N4CCOCC4)cc3)nc3ncccn23)cc1C,4%,-2%,23µM*,?,-8%,-6
Cc1cc(C(=O)N/N=C/C=C/c2ccccc2[N+](=O)[O-])c(C)o1,?,?,2%,-2%,?,4
CCNc1nc2c(c(=O)n(C)c(=O)n2C)n1Cc1ccc(Cl)cc1,?,?,-2%,12%,4.5µM*,6
COc1ccc(C2CC(c3cccs3)=NN2C(=O)CSc2nc3ccccc3s2)cc1 (centres undefined),4%,?,16%,33%,?,13
CCCCCCNC(=O)c1cn(CC)c2cc(N3CCN(C)CC3)c(F)cc2c1=O,4%,11µM*,?,?,13µM*,18
COc1ccc(CNc2oc(COc3ccccc3Cl)nc2C#N)cc1,?,-20%,10%,28%,4%,-7
Cc1ccc(C(C)C)c(OCC(O)CN(C)Cc2ccccc2)c1 (centres undefined),0%,26%,21µM*,?,-21%,-21
CC(C)(C)N(Cc1ccccc1)C(=O)CSc1ncn[nH]1,-1%,-5%,5%,5%,-3%,-1
N#C/C(=C(/O)c1cc2ccccc2o1)c1nc2ccccc2s1,?,9%,?,8.2µM*,-11%,12
CN(C(=O)COC(=O)CNC(=O)c1ccc2ccccc2c1)c1c(N)n(Cc2ccccc2)c(=O)[nH]c1=O,1%,-12%,-2%,1%,11%,-11
CCC(C)[C@H]1CNC(=S)N1CCc1cc(C(F)(F)F)cc(C(F)(F)F)c1 (some centres undefined),-12%,2.2µM*,0%,?,4µM*,-16
COc1ccccc1Nc1nc2c(s1)CCC2,?,?,-1%,0%,-14%,9
N#C/C(=C(/O)c1ccco1)c1nc2ccccc2s1,?,?,-9%,?,-11%,-30
CCOc1ccc(CCNC(=O)CCSCc2cccc(Cl)c2)cc1OCC,-1%,nt,nt,nt,nt,nt
SMILES,Chronic BCR inh,RORgamma inh,SW480 rerep,MCF10A rereplic,VP16 counter,Giardia kill
O=C(NC(=S)N1CCN(c2ccccc2)CC1)c1c(F)cccc1F,?,0.71µM*,2%,1%,1.4µM*,7
Nc1ccc(N=Nc2ccccc2)c2cccnc12,?,-37%,-5%,0%,8%,12
Cc1ccc(S(=O)(=O)NNc2nc3ccccc3nc2C(F)(F)F)cc1,12%,18µM*,?,?,?,-2
COc1cccc(CCNC(=O)CCc2nnc(Cc3cc(OC)ccc3OC)o2)c1,0%,14%,-16%,9%,-3%,-8
CS(=O)(=O)Nc1ccc2c(c1)OCC(=O)N2Cc1ccccc1,0%,6%,?,13%,13%,0
COc1ccc(/C=N/Nc2cc(N3CCOCC3)ncn2)c(OC)c1,-14%,-2%,-5%,-1%,-2%,-11
Cc1nnc(C)c2c(C)n(-c3ccccc3N)c(C)c12,-1%,3%,21µM*,1%,2%,12
COc1ccccc1-c1cc(C(F)(F)F)n2ncc(S(=O)(=O)c3ccccc3)c2n1,?,-43%,23µM*,25%,-9%,25
CC(NCC(c1ccco1)N1CCCCC1)C(=O)NC1CCCC1 (centres undefined),-5%,23%,-4%,53%,3%,-23
O=C(/C=C/c1ccc2c(c1)OCO2)c1cccnc1,1%,?,?,9%,-7%,-4
Cc1ccc(Nc2c(-c3ccc(N4CCOCC4)cc3)nc3ncccn23)cc1,?,?,-2%,0%,10%,-2
CCC1=NN(C(=O)COc2ccccc2)C(O)(c2ccncc2)C1 (centres undefined),4%,19%,6.5µM*,2%,-19%,6
CN(Cc1ccccc1)C(=O)CCC1CCN(C(=O)CCC(F)(F)F)CC1,-1%,33%,-5%,7%,13%,-12
CC(=O)c1ccccc1OCCn1nnc(-c2ccc(C)cc2)n1,-21%,?,-3%,?,-5%,4
N#Cc1c(-c2cccnc2)c2c([nH]c1=S)CCCC2,10%,11µM*,0%,-6%,-26%,18
O=C(Nc1nc2ccccc2s1)c1ccc(Cl)s1,?,8.9µM*,-1%,14%,-33%,?
NC(=O)N/N=C/c1ccc(-c2ccc([N+](=O)[O-])cc2)o1,?,-10%,0%,?,-20%,2
COc1cc(/C=C2/SC(=O)NC2=O)ccc1Oc1ccc([N+](=O)[O-])cc1[N+](=O)[O-],10%,-28%,13µM*,?,-3%,?
O=C(CSCc1ccc([N+](=O)[O-])cc1)Nc1ccccc1C(=O)O,4%,3%,-8%,17%,-5%,6
N#Cc1ccsc1NC(=O)c1ccccn1,?,2.8µM*,-3%,0%,5µM*,-1
CCn1cc(C(=O)NCc2ccco2)c(=O)c2cc(F)c(N3CCN(C(=O)c4ccco4)CC3)cc21,-4%,0%,-2%,13µM*,-9%,28
CN(c1ccccc1)S(=O)(=O)c1cccc(C(=O)NCC(=O)Nc2ccc(F)c(F)c2F)c1,-1%,nt,-8%,-3%,nt,10
COc1cc(Cl)c(S(=O)(=O)NCc2ccccn2)cc1Cl,0%,11µM*,-10%,5%,-10%,-3
